Here are results for 40 compounds from PubChem BioAssay (EPA / NIEHS).

Structures are written as SMILES. Calls of active or inactive are those of the source. The calls were made as follows: active = hit-call score of the fitted dose curve at least 0.9, where 1 is the maximum; inactive = score below 0.9.

Broadly, the AC50 is the midpoint of the concentration-response curve, whichever way the signal moves.

The nature of the assay: ATG_PXRE_CIS: Attagene CIS-FACTORIAL HepG2 Assay for human Pregnane X Receptor Element (PXRE) (AID 2282957). The following applies: HepG2 Attagene CIS-FACTORIAL PXRE reporter, mRNA; actives raise or lower the signal. Here is the method:
ATG_CIS is a cell-based, multiplexed-readout assay that uses HepG2, a human liver cell line, with measurements taken at 24 hours after chemical dosing in a 24-well plate.ATG_PXRE_CIS is one of 52 assay component(s) measured or calculated from the ATG_CIS assay. It is designed to make measurements of mRNA induction, a form of inducible reporter, as detected with fluorescence intensity signals by Reverse transcription polymerase chain reaction (RT-PCR) and Capillary electrophoresis technology.Data from the assay component ATG_PXRE_CIS was analyzed into 1 assay endpoint. This assay endpoint, ATG_PXRE_CIS, was analyzed with bidirectional fitting relative to DMSO as the negative control and baseline of activity. Using a type of inducible reporter, measures of mRNA for gain or loss-of-signal activity can be used to understand the reporter gene at the transcription factor-level as they relate to the gene NR1I2. Furthermore, this assay endpoint can be referred to as a primary readout, because this assay has produced multiple assay endpoints where this one serves a reporter gene function. To generalize the intended target to other relatable targets, this assay endpoint is annotated to the nuclear receptor intended target family, where the subfamily is non-steroidal.
Human liver HepG2 cells are transiently transfected with multiple reporter transcription units (MRTUs) in 6-well plates using FuGene 6 reagent (Roche; 3 ml FuGene/1 mg DNA). The MRTU constructs are regulated by a cis-regulating element (promoter). […] A major difference between the CIS and TRANS system is that in CIS activities of endogenous TFs are measured, whereas the TRANS assay evaluates changes in activities of exogenous, chimeric NR-Gal4 proteins. […] At the end of 24 hour incubation, total RNA was isolated using TriZol reagent (Invitrogen). The isolated RNA is then reverse-transcribed using oligo(dT) primer and Mo-MLV reverse transcriptase (Invitrogen) with DNAse I (Ambion) treatment for 30 min. The one-tenth of the produced cDNA was amplified by PCR using Taq DNA polymerase (Invitrogen) and two reporter sequence-specific primers. The PCR products were fluorescently labeled by primer extension with 6-arboxyfluorescein (6-FAM) 5'-labeled reporter sequence-specific primer (2 min at 95 C, 20 s at 68 C and 10 min at 72 C) and these products were digested with 5U of HpaI (New England Biolabs) for 2h at 37 C. The fragments were purified using Qiaquick PCR columns (Qiagen), analyzed on an ABI 3130xL genetic analyzer (Applied Biosystems) with peak positions identified by using a set of X-rhodamine (ROX)-labeled MapMarker1000 molecular weight standards (BioVentures). The raw capillary electrophoresis data was processed using Attagraph software (Attagene).
Regarding `CSc1ccc(Cl)cc1`, the outcome was inactive.
For the compound `CCC(=O)OC(C)c1ccccc1` (stereo not given), the AC50 was 26.5 µM (active).
Take `C=CC(=O)OCC(F)(F)C(F)(F)C(F)(F)COC(=O)C=C`: the compound was called inactive.
With `CCN=C1C=CC(=C(c2ccc(N(CC)CC)cc2)c2ccc(N(CC)CC)cc2)c2ccccc21`, the AC50 is 1.23 µM (active).
Take `C=C(C)CCCC`: the compound was called inactive.
Same read-out and setting: as for `CCC(C)CO` (stereo not given), the entry is “inactive”; as for `CCCCOC(=O)C(C)O` (stereo not given), “inactive”.
For the compound `CC(C)(C)C(=O)C1C(=O)c2ccccc2C1=O`, the AC50 was 13.9 µM (active).
Turning to `CCc1cccc(C)c1N(C(=O)C(=O)O)C(C)COC` (stereo not given), the compound was classed as inactive.
Same read-out and setting: the entry for `C#CC(O)CCC` (stereo not given) is “inactive”.
Turning to `CCN(CC)c1ccc(N=Nc2ccccc2)cc1`, the AC50 was 3.99 µM (active).
With `N#CCCOCCC#N`, the call was inactive.
Consider `CCOC(=O)C1CC(=O)C(=C(O)C2CC2)C(=O)C1` (stereo not given), for which the AC50 is 77.3 µM (active).
Take `FC(F)(F)C(F)(F)C(F)(F)C(F)(F)C(F)(F)C(F)(F)C(F)(F)CCI`: the compound was called inactive.
Turning to `CCOC(=O)CC(=O)C(F)(F)C(F)(F)F`, the AC50 was 75.8 µM (active).
As to `OCC(F)(F)C(F)(F)C(F)(F)CO`, the compound was called inactive.
Still for that read-out and setting: as for `CC(C)CCCC(C)CCO` (stereo not given), the entry is “inactive”; as for `O=C1C=CC(=O)N1c1ccccc1`, “inactive”.
Regarding `Cc1ccc(S(=O)(=O)C(I)I)cc1`, the AC50 was 8.89 µM (active).
As for `Cc1cc(=O)[nH]c(C(C)C)n1`, the outcome was inactive.
For `CCOCN(C(=O)CS(=O)(=O)O)c1c(C)cccc1CC`, the AC50 is 42 µM (active).
Take `CC1CCCCC1`: the outcome was inactive.
Consider `Cc1ccc2c(c1)OCC(=O)CO2`, for which the AC50 is 77 µM (active).
The same measure, in the same setting: as for `C=CC(=O)OCCC(F)(F)C(F)(F)C(F)(F)C(F)(F)F`, the figure is 43.8 µM (active).
Regarding `NC(O)(C(F)(F)F)C(F)(F)F`, the call was inactive.
As to `CC(O)C#CC(C)O` (stereo not given), the AC50 was 148 µM (active).
With `O=C(O)C(F)(F)C(F)(F)C(F)(F)OC(F)(C(F)(F)F)C(F)(F)F`, the AC50 is 39.8 µM (active).
In the case of `O=C(O)C(F)(F)C(F)(F)C(F)(F)C(=O)O`, the outcome was inactive.
The same measure, in the same setting: the entry for `CCCCCCCCCCCC(=O)Cl` is “inactive”.
As for `CCc1ccc(C)nc1`, the compound was classed as inactive.
The same measure, in the same setting: as for `O=C(Cl)C(F)(F)C(F)(F)C(F)(F)C(F)(F)C(F)(F)C(F)(F)C(F)(F)F`, the entry is “inactive”; as for `CC1=CCC2C(=O)OC(=O)C2C1` (stereo not given), “inactive”; as for `NCC(F)(F)C(F)(F)C(F)(F)C(F)(F)C(F)(F)C(F)(F)F`, “inactive”.
As for `OCC(O)CC(F)(F)C(F)(F)C(F)(F)C(F)(F)F` (stereo not given), the compound was classed as inactive.
As for `O=C(c1ccccc1)c1ccc(O)cc1O`, the AC50 is 48.6 µM (active).
Take `Cc1cccc(C)n1`: the outcome was inactive.
As to `CC1=CC2C3C=CC(C3)C2C1C` (stereo not given), the AC50 was 1.59 µM (active).
For the compound `CO[Si](CCCOCC1CO1)(OC)OC` (stereo not given), the outcome was inactive.
Consider `O=C1c2ccccc2C(=O)c2c(Cl)cccc21`, for which the AC50 was 0.997 µM (active).
With `NC(=O)C(F)(F)C(F)(F)C(F)(F)C(F)(F)C(F)(F)C(F)(F)C(F)(F)F`, the compound was classed as inactive.
